# From PubChem BioAssay
# TDP1 cell noCPT: qHTS for Inhibitors of human tyrosyl-DNA phosphodiesterase 1 (TDP1): qHTS in cells in absence of CPT; DT40 Tdp1-/- hTDP1 cells, no CPT, ATP luminescence, 48 h; Potency, µM (top dose mostly 46.2 µM), for inactives: top-dose activity change, negative = growth inhibition, usual class: inhibitors; actives 15% (n = 420,000); further: nearly all actives have a fitted effect of over 55% in size
#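 Growth kinetics read by CellTiter-Glo luminescence after ≥48 hr at 37 °C. Cells: DT40 Tdp1-/- stably carrying human TDP1, 400 per well, compound exposure in the absence of CPT (DMSO vehicle).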
# KB-V1 cytotox: qHTS assay for MDR1-selective chemotherapeutics: Primary screen using the drug-selected MDR subline cells KB-V1 | KB-V1 MDR cells viability, CellTiter-Glo, 72 h | Potency, µM (series often up to 46.1 µM), hits mostly cytotoxic | actives 3.4% (n = 400,000) | AID 1347076, 2019; further: nearly all actives have a fitted effect of over 60% in size
#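 Cytotoxicity toward P-gp-expressing KB-V1 cells was determined as loss of CellTiter-Glo luminescence after 72 h at 37 degrees C. Compounds were tested in quantitative HTS format across a concentration range, with curves fitted to normalized data.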
# HT1080-NT tox: qHTS for induction of synthetic lethality in tumor cells producing 2HG: qHTS for the HT-1080-NT fibrosarcoma cell line. actives 1.6% (n = 360,000). Potency, µM (highest dose often 46.1 µM), without a hit: top-dose activity, negative = less viability, most hits filed as cytotoxic. HT-1080-NT fibrosarcoma viability, CellTiter-Glo ATP luminescence, 48 h;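 further: NT is the 2HG producing partner of a matched IDH1 knockdown line; 0% = DMSO-treated cells and -100% = media-only wells without cells; nearly all actives have a fitted effect of over 55% in size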
#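 Viability of the 2HG-overproducing fibrosarcoma line after 48 hours of compound exposure at 37 degrees C was determined by luminescence with CellTiter-Glo, and concentration-effect curves were then fitted and categorized.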
# DT40 TDP1 CPT: qHTS for Inhibitors of human tyrosyl-DNA phosphodiesterase 1 (TDP1): qHTS in cells in presence of CPT; chicken DT40 Tdp1-/-;hTDP1 cells + 20 nM CPT, ATP luminescence, 48 h; Potency, µM (titrated, usually from 46.2 µM), inactives show top-dose activity change, negative = growth inhibition, hits mostly inhibitors; actives 12% (n = 420,000); further: nearly all actives have a fitted effect of over 55% in size
#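 Chicken DT40 Tdp1-/- cells stably complemented with human TDP1 were seeded at 400 cells/well in medium containing 20 nM camptothecin, exposed to pin-transferred compounds, and grown at 37 °C for at least 48 hr. Viability was read as ATP luminescence.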
# KB-3-1 cytotox: qHTS assay for MDR1-selective chemotherapeutics: Primary screen using the parental adenocarcinoma cell KB-3-1 | AID 1347075, 2019 | KB-3-1 viability, CellTiter-Glo ATP luminescence, 72 h | Potency, µM (doses to about 46.1 µM), hits mostly cytotoxic | actives 1.4% (n = 400,000); further: nearly all actives have a fitted effect of over 60% in size
#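 Parental KB-3-1 adenocarcinoma cells in phenol-red-free DMEM with 10% FBS were pin-treated with compounds at several concentrations, incubated 72 h at 37 °C, and viability read by CellTiter-Glo luminescence; concentration-effect curves were fitted after normalization.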
# HT1080 IDH1KD tx: qHTS for induction of synthetic lethality in tumor cells producing 2HG: qHTS for the HT-1080-IDH1KD cell line; Potency, µM (top dose mostly 46.1 µM), for the others: at the highest dose activity, negative = toxicity, most hits filed as cytotoxic; actives 2% (n = 360,000); HT-1080 IDH1 knockdown viability, ATP luminescence, 48 h;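 further: 0% = DMSO wells and -100% = cell-free medium wells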
#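 Viability of IDH1-knockdown HT-1080 fibrosarcoma cells was assessed by CellTiter-Glo after 48 h at 37 °C with titrated compound; concentration-effect curves were classified by fit quality and response size.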
# Active calls of the source: *; i = inactive; ? = inconclusive; nt = not tested or not shown; [ ] = another dose, or the depositor's remark. Hits are enriched below; roughly 19% of the tested compounds scored in any of these assays. The call rests on the fitted dose curve; in most records, active means well fitted curve in the direction sought with a large enough effect; inconclusive means small, poorly fitted or top-dose-only effect, or another doubt; inactive means no such curve, though single readings can be large; an effect the other way counts as inactive or inconclusive. Unless noted, on the % scale 0 is the no-effect control and ±100 the full control effect; potency means the concentration at half of the fitted maximal effect.
SMILES,TDP1 cell noCPT,KB-V1 cytotox,HT1080-NT tox,DT40 TDP1 CPT,KB-3-1 cytotox,HT1080 IDH1KD tx
COC(=O)c1cc(NC(=O)CN2C(=O)C(=O)N(C3CCCC3)C2=O)cc(C(=O)OC)c1,4.7%,nt,-0.7%,-4.2%,nt,1.4%
O=C(Nc1c(Cl)ccc2nsnc12)c1ccc([N+](=O)[O-])o1,?,?,2.6%,?,?,-18.1%
C=CCC[C@H](Cc1ccc(F)cc1)C(=O)OC[C@@H](C)NC(=O)[C@@H](CC=C)CC(=O)N[C@@H](CO)Cc1ccccc1,14.6µM*,i,3.0%,?,i,3.6%
O=C(NCC1CCCO1)C1CCN(S(=O)(=O)c2cc(Cl)ccc2Cl)CC1 (configuration not stated),-3.7%,i,-0.1%,1.2%,i,7.0%
O=C(NCC(c1ccc2c(c1)OCO2)N1CCOCC1)c1ccccc1F (configuration not stated),-29.2%,i,nt,?,i,nt
COc1ccc(-c2n[nH]c3c2C(c2ccc(OC)c(OC)c2)N(c2ccccc2)C3=O)cc1 (configuration not stated),?,14.6µM*,?,?,?,?
CCCCn1cnc2cc(NCc3ccncc3)ccc21,-26.1%,?,10.6%,-19.7%,i,8.3%
COc1ccc(/C=C/C(=O)Nc2ccccc2C)cc1S(=O)(=O)N1CCOCC1,-26.0%,i,13µM*,?,?,-1.3%
COc1cccc(Cn2ccn(-c3ccc(F)cc3)c(=O)c2=O)c1,0.7%,nt,nt,-4.1%,nt,nt
Cc1cccc(-c2ccc([N+](=O)[O-])cc2CN2CCN(c3ncc(Cc4ccccc4)cn3)CC2)c1,5.8µM*,?,?,5.8µM*,i,?
CCC(C)Sc1cccc(-c2nc3ccc(Cl)cn3c2NCc2ccccc2)c1 (configuration not stated),16.4µM*,?,?,23.1µM*,i,?
O=C(Nc1ccccc1C(=O)Nc1ccccc1C(=O)NCc1ccco1)c1ccco1,?,i,-28.6%,16.4µM*,i,-20.2%
COc1ccc(C2=Nn3c(nnc3-c3ccccc3Cl)SC2)cc1OCC1CC1,nt,?,nt,nt,2.91µM*,nt
CCCn1c(N2CCN(Cc3ccc(Cl)cc3)CC2)nc2ccccc21,11.6µM*,?,-3.6%,?,i,-5.6%
CC(OC(=O)c1ccc(Cl)nc1)C(=O)NC1(C#N)CCCCC1 (configuration not stated),-1.0%,i,-4.9%,7.6%,i,0.6%
COc1ccc(-n2nc(C(=O)N3CCN(c4cccc(C(F)(F)F)c4)CC3)c3c4ccccc4n(C)c3c2=O)cc1Cl,-12.2%,?,nt,-7.5%,i,nt
CC(C(=O)NCCCn1ccnc1)(c1ccccc1)c1ccccc1,18.4µM*,i,0.7%,14.6µM*,i,-3.3%
O=C(Nc1ccccc1Oc1cccnc1)C1CCCN(Cc2ccccc2O)C1 (configuration not stated),14.6µM*,i,-24.9%,?,i,-4.6%
Cc1ccc(CNC(=O)c2cc(Sc3ccc(F)cc3F)nc3ccccc23)cc1,-23.0%,nt,nt,-26.7%,nt,nt
Cc1cccc(C)c1N1C(=O)c2ccccc2NC(=O)C1C(=O)NCc1ccco1 (configuration not stated),-26.7%,i,6.9%,-2.4%,i,15.6%
O=S(=O)(NCCc1csc(-c2cccnc2)n1)c1cccs1,?,i,3.2%,?,i,-10.4%
CC1(C(=O)NS(=O)(=O)c2cccc(C#N)c2)CCN1C(=O)Cc1ccccc1Cl (configuration not stated),-2.8%,i,3.6%,-16.8%,i,14.4%
CC1Cc2ccccc2N1c1ncnc2c1nnn2Cc1ccccc1Cl (configuration not stated),?,i,-2.9%,?,i,2.2%
CCN(CC)CCNC(=O)CCc1c(C)nc2c(c(C)nn2-c2ccc(C)cc2)c1C,13µM*,i,18.4µM*,20.6µM*,?,?
COC(=O)COc1ccc(Oc2nc(NC(C)(C)C)nc(N(C)C)n2)nn1,-28.3%,nt,nt,0.6%,nt,nt
SMILES,TDP1 cell noCPT,KB-V1 cytotox,HT1080-NT tox,DT40 TDP1 CPT,KB-3-1 cytotox,HT1080 IDH1KD tx
Cc1ccc(NC(=O)CNCC2CCCCC2)cc1S(=O)(=O)N(C)C,?,?,8.5%,16.4µM*,i,-1.5%
O=[N+]([O-])c1ccc(-c2nc(C(Cl)Cl)c3ccccc3n2)cc1,0.164µM*,i,-3.6%,0.146µM*,13µM*,11.4%
COc1ccc(S(=O)(=O)N(CCO)c2ccccc2CN(C)C/C=C/c2ccc(Cl)cc2)cc1,14.6µM*,nt,nt,11.6µM*,nt,nt
CCOc1cc(-c2cc(-c3ccc(C)cc3)nc(N)c2C#N)ccc1O,20.6µM*,8.2µM*,8.91µM*,?,5.8µM*,12.6µM*
COc1cc(NC(=O)c2c(-c3ccccc3Cl)noc2C)c2ncccc2c1,16.4µM*,i,25.1%,16.4µM*,i,15.8%
Cc1ccc(S(=O)(=O)N(C)Cc2nc(-c3ccncc3)no2)cc1,?,?,7.0%,?,?,-8.2%
O=C(NC1CCCCC1)c1ccc(Cn2c(SCc3ccc(F)cc3)nc3cccnc32)cc1,-10.3%,nt,nt,-9.2%,nt,nt
COc1ccc(NC(=O)C2CCN(C(=O)c3sc4nc[nH]c(=O)c4c3C)CC2)cc1Cl,-27.6%,nt,nt,-8.5%,nt,nt
Cc1cc(C)c2nc(/N=C(\N)NC(=O)c3ccccc3)nc(C)c2c1,16.4µM*,i,-8.0%,-24.1%,i,-8.2%
O=S1(=O)c2c(F)cccc2OC(COCc2ccccc2)CN1C1CCCC1 (configuration not stated),20.6µM*,i,-4.5%,?,i,-8.9%
COc1ccc(S(=O)(=O)N2CCc3ccccc32)cc1C(=O)NCCc1ccc(S(N)(=O)=O)cc1,0.7%,i,4.8%,-0.6%,i,2.6%
